RGS8-Gao reg – RGS8-Galphao binding modulators, primary screen, biochemical, multiplexed bead flow cytometry; Guanine nucleotide-binding protein G(o) subunit alpha (Homo sapiens), P09471; actives lie on both sides; response (percent of control binding), % at 10 µM; hit rate 0.34% among 220,000; AID 1423, 2008; in the data active = response below about 60% or above about 140%; inactive = in between;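 note: Galphao activated as the GDP aluminium fluoride complex binding bead-coupled RGS8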
Target sequence (P09471 whole entry, looked up): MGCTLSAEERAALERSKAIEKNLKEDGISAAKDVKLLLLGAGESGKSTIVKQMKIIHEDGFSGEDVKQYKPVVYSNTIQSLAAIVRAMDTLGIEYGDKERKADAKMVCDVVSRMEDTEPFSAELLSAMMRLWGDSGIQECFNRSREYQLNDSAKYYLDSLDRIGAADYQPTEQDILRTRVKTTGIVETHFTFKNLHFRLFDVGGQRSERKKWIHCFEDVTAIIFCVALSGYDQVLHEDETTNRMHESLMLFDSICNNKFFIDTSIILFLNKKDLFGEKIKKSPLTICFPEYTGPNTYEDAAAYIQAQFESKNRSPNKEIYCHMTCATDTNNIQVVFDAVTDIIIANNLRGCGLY
RGS7-Gao – RGS7-Galphao binding modulators, primary screen, biochemical, multiplexed bead flow cytometry; Guanine nucleotide-binding protein G(o) subunit alpha (Homo sapiens), P09471; actives lie on both sides; binding response (% of control), % at 10 µM; hit rate 0.35% among 220,000; AID 1439, 2008; in the data active = binding response below about 49% or above about 150%; inconclusive = no clear call, values can overlap the other calls; inactive = in between;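 note: fluorescent Galphao held in activated GDP-AlF4 state binding bead-coupled RGS7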
RGS4-Gao reg – modulators of RGS4 binding to Galphao, primary screen, biochemical, multiplexed bead flow cytometry; Guanine nucleotide-binding protein G(o) subunit alpha (Homo sapiens), P09471; actives lie on both sides; binding response (% of control), % at 10 µM; hit rate 0.33% among 220,000; AID 1415, 2008; in the data active = binding response below about 49% or above about 150%; inactive = in between;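 note: fluorescent Galphao activated with aluminum fluoride binding bead-coupled RGS4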
GSH fluor – compound fluorescence on glutathione beads, profiling panel, artefact control, biophysical, 488/530 nm, flow cytometry. hit rate 0.25% among 190,000. fluorescence (KMESF) at 10 µM. AID 1776, 2009. GSH beads flow cytometry, compound fluorescence 488/530 nm; hits give high values; in the data active = fluorescence above about 89;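 note: glutathione beads carrying GST-tagged Bcl family fusion proteins plus one bare bead set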
RGS16-Gao – modulators of RGS16 binding to Galphao, primary screen, biochemical, human proteins, multiplexed bead flow cytometry; Regulator of G-protein signaling 16 (Homo sapiens) + Guanine nucleotide-binding protein …; bead-based flow cytometry RGS16-Galphao binding, fluorescence; actives lie on both sides; binding response (% of control), % at 10 µM; hit rate 0.38% among 220,000; call rule not given here;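 note: Galphao activated by GDP with aluminum fluoride before binding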
Target sequence (O15492 whole entry, looked up): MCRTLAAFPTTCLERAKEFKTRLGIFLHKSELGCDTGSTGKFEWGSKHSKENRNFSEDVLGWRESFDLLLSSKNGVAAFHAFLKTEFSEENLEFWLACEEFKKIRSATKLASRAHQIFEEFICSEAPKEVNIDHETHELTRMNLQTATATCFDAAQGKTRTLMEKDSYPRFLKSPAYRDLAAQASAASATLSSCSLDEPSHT
Target sequence (P09471 whole entry, looked up): as the sequence (P09471 whole entry, looked up) above
Avidin bead fluor – green autofluorescence of compounds with avidin beads – biophysical, 488/530 nm, flow cytometry, artefact control, profiling panel; compound fluorescence 488/530 nm; hits give high values; fluorescence (KMESF) at 10 µM; hit rate 0.38% among 220,000; AID 1775, 2009; in the data active = fluorescence above about 47
A number is an active result; - = inactive; ? = inconclusive; . = no result given. In the library only some 1.2% were active in any assay of this set; here they are far more common.

SMILES	RGS8-Gao reg	RGS7-Gao	RGS4-Gao reg	GSH fluor	RGS16-Gao	Avidin bead fluor
O=C1CN(C(=O)CNCc2ccccc2Cl)c2ccccc2N1	-	?	-	.	-	-
CC(=O)Nc1ccc(N2CC(C)(C)C2=O)cc1	-	-	-	-	-	-
CN1CC(=O)N(CCOc2ccccc2)C1=O	-	-	-	263	-	-
O=C1CSC(=S)N1c1cccnc1	-	-	-	266	-	-
N#CC1=C(N)C2=C(N3CCCCC3)CCCC2C1(C#N)C#N (stereo not drawn)	-	-	-	-	-	-
O=C(COc1ccc(Br)cc1)N1CCN(c2ccc([N+](=O)[O-])c(N3CCCCC3)c2)CC1	-	-	-	-	-	-
N#CC1=C(N)Oc2n[nH]c(-c3cccs3)c2C1c1cccs1 (stereo not drawn)	-	-	-	-	-	48
CCOc1ccccc1C(=O)NC(CO)C(=O)O (stereo not drawn)	-	-	-	271	-	-
Cc1nnc(NC(=O)CSc2nnc(C)n2Cc2ccccc2)s1	-	-	-	-	-	-
COCCN(C(=O)Nc1ccc(OC)cc1OC)C1CCN(C(C)C)CC1	-	-	-	-	-	51
Cc1noc(C)c1CSc1nc2ccccc2n1C	-	-	-	240	-	-
Cc1cc(C(=O)OCC(=O)NC(C)C)c(C)o1	-	-	-	269	-	-
O=C(COc1nncc2ccccc12)NCC(F)(F)F	-	-	-	-	-	-
Cn1c(N)c(C(=O)CSc2nc3ccccc3c(=O)n2Cc2ccccc2)c(=O)n(C)c1=O	-	?	-	.	-	49
Cc1oc2c(O)c(O)ccc2c(=O)c1-c1ccccc1	-	?	-	.	-	-
CCCc1nccn1S(=O)(=O)c1cc(OC)ccc1OC	-	-	-	249	-	-
COc1ccccc1NC(=O)C1=C(C)NC(=O)NC1c1ccccc1F (stereo not drawn)	-	-	-	-	-	-
Cc1ccccc1N1CCN(S(=O)(=O)c2ccccc2)CC1	-	-	-	98	-	-
Cc1cccc(OCC(=O)N(C)CCc2ccccn2)c1	-	-	-	-	-	47
CN=c1scc(-c2cccs2)n1/N=C/c1ccc(O)c(O)c1O	-	-	-	-	-	-
O=C(O)C1=C[C@H](c2coc3ccccc3c2=O)C[C@H](OCc2ccc(CO)cc2)O1	-	-	-	-	-	-
N#C/C(=C1\CCCN1)c1nc2ccccc2c(=O)[nH]1	-	-	-	-	-	-
CCOc1ccccc1N=C1SC(CC(=O)Nc2ccc(OC)cc2OC)C(=O)N1CCC1=CCCCC1 (stereo not drawn)	-	-	-	-	-	-
Cc1nc([N+](=O)[O-])c(Br)n1CC(=O)c1ccc2ccccc2c1	-	-	-	-	-	50
O=C(c1cccs1)N1CCN(CCCc2ccccc2)CC1	-	-	-	263	-	-
SMILES	RGS8-Gao reg	RGS7-Gao	RGS4-Gao reg	GSH fluor	RGS16-Gao	Avidin bead fluor
CCOC(=O)c1nn(-c2ccccc2)c(=O)cc1SC(C)CC (stereo not drawn)	-	-	-	-	-	100
CN1C(=O)C(N=Nc2ccccc2C(=O)O)N(C)C1=S (stereo not drawn)	-	-	-	-	-	-
Cc1ccc(NC(=O)C(=O)NCCN2CCN(C(=S)Nc3ccccc3)CC2)cc1	-	-	-	-	-	-
CC1(C)CC(CCNC(=O)CCl)(c2ccccc2)CCO1 (stereo not drawn)	-	?	-	.	-	-
CCOC(=O)c1c(C)[nH]c(C(=O)Cn2nnc(-c3ccccc3)n2)c1C	-	-	-	265	-	-
COc1ccc(CNC(=O)CSCc2cccc(Cl)c2)cc1	-	-	-	-	-	-
CCCSCCCNC(=O)Cn1cc2c(n1)CCCCC2	56.1	43.2	49.3	-	-	-
CCc1nccn1S(=O)(=O)c1cc(Br)ccc1OC	-	-	-	-	-	-
COc1cc(-c2nc3oc4ccccc4c(=O)c3c(=O)n2Cc2ccco2)cc(OC)c1OC	-	-	-	-	-	49
CCC(CC)NC(=O)c1ccc2nc[nH]c2c1	-	-	-	262	-	-
CCOc1ncccc1C(=O)OC(C)C(=O)NC(=O)NC1CCCCC1 (stereo not drawn)	-	?	-	-	-	-
COC(=O)c1ccccc1NC(=O)CSc1nc(O)cc(=O)n1C1CCCC1	-	-	-	-	-	54
CCOC(=O)C1=C(Cc2ccc(OC)cc2)C(=O)c2ccccc2C1=O	-	-	-	-	-	-
CC(C)c1onc(C(=O)N2C(C)CCCC2C)c1[N+](=O)[O-] (stereo not drawn)	-	-	-	-	-	-
COc1ccccc1NC(=O)CSc1nnc(CCC(=O)Nc2ccccc2F)n1C	-	?	-	.	-	-
C=CCNC(=O)COC(=O)c1ccc(Sc2nncn2C)c([N+](=O)[O-])c1	-	-	-	-	-	86
Cc1ccc(C(=O)OCC(=O)N2CCc3ccccc32)cc1	-	-	-	-	-	50
S=C(Nc1cccc2ccccc12)NN1CCOCC1	-	-	-	-	-	47
O=C(OCC(=O)N1CCc2ccccc21)c1ccccc1	-	-	-	-	-	-
COc1ccc(-c2csc(NC(=O)C3=NN(c4ccccc4)C(=O)CC3)n2)cc1	-	-	-	-	-	-
CCC(=O)N1CCc2cc(Br)cc(S(=O)(=O)CCC(=O)NCc3ccco3)c21	-	-	-	-	-	51
CCOc1ccc2[nH]c(=S)[nH]c2c1	-	-	-	-	-	-
CCOC(=O)CCC(=O)NCc1ccc2c(c1)cc(C)n2C	-	-	-	-	-	53
CCOC(=O)C(c1ccccc1)C(Nc1ccccc1)c1ccccn1 (stereo not drawn)	-	?	-	.	-	-
N#C/C(=C/c1ccc(N2CCCCC2)o1)C(=O)Nc1ccc(Cl)cc1	-	-	-	-	-	56
COCCN1C(=O)c2ccccc2C(C(=O)NCCN(C)C)C1c1ccc(F)cc1 (stereo not drawn)	-	-	-	-	-	-
CC1(C)Cc2c(sc3nnn(CC(=O)Nc4ccccc4)c(=O)c23)CO1	-	?	-	.	-	92

Screening results as filed in PubChem.
